D2 ag-1: human D2 receptor agonism in beta-arrestin assay | P14416 | DiscoveRx PathHunter D2 beta-arrestin, luminescence, 90 min; 100% = 57 uM dopamine signal | activation, % (concentration not given with the values) | actives 0.084% (n = 360,000) | AID 624465; in the data active means activation above about 40%; inconclusive means between about 15% and that limit
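Agonist mode: compounds alone added to overnight-plated D2 PathHunter cells for 90 min at 37 C, with 57 uM final dopamine (EC100) defining full response. Beta-arrestin recruitment detected by chemiluminescent reagent, read after 1 h at ambient temperature.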
D2 antagonist: antagonists of human D2 dopamine receptor | HEK293 TREx D2 cells, calcium flux, dopamine EC80 | inhibition, % at 10 µM | actives 2% (n = 340,000) | P14416; in the data active means inhibition above about 30%; inactive means below that, where a call was filed
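In this primary screen, negative modulation is detected by tracking calcium flux after an EC80 dopamine challenge in inducible HEK293 T-REx D2 cells preexposed to test compound for 180 s.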
D2 ag-2: agonists of human D2 dopamine receptor; HEK293 T-REx D2 cells, calcium flux agonist mode; activation, % at 2 µM; P14416; actives 0.53% (n = 340,000);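 active means activation over 3 SD above normal in the single-dose calcium agonist read, cut at about 30% in these data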
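Tetracycline-induced HEK293 Trex cells with D2 receptor force-coupled to calcium signaling, plated overnight at 30 C and loaded with no-wash calcium dye. Calcium flux read kinetically for 180 s after compound addition; responses flag agonists.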
Apoferritin bind: binds horse apoferritin like a general anesthetic. Potency, µM (highest dose often 77.5 µM), usual class: inhibitors. AID 485281. apoferritin/1-aminoanthracene competitive binding, fluorescence. actives 0.074% (n = 350,000). P02791; further: nearly all actives have a fitted effect of over 20% in size
Target sequence (P02791 2-175 limits assumed): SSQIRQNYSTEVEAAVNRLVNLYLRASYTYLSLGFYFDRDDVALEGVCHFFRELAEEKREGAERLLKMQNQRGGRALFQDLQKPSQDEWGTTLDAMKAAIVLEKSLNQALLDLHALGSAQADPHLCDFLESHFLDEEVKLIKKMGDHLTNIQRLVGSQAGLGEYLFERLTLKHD
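In PBS, apoferritin at 10 uM is loaded with 1-AMA from a 50% saturated solution. After 10 min of compound exposure at ambient temperature, reduced 535 nm fluorescence indicates probe displacement.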
D2 PAM-1: human D2 receptor positive allosteric modulation | potentiation, % (concentration not given with the values) | DiscoveRx D2 beta-arrestin cells, luminescence, 90 min; 100% = 57 uM dopamine signal | AID 624464 | actives 0.23% (n = 360,000); in the data active means potentiation above about 50%; inconclusive means mostly about 30% to 49%
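PathHunter beta-arrestin assay in DiscoveRx D2 cells. Compounds were added with an EC20 of dopamine (50 nM final) for 90 min at 37 deg C. Luminescence was read 1 h after detection reagent, with 57 uM dopamine as the EC100 control.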
D2 PAM-2: positively modulates the human D2 dopamine receptor allosterically; HEK293 T-REx D2, calcium flux, EC20 dopamine potentiation; actives 0.34% (n = 340,000); P14416; AID 485347; potentiation, % at 10 µM;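 active means potentiation over 3 SD above the plate norm, cut at about 30% in these data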
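Tetracycline-induced HEK293 T-REx cells force-coupled to calcium signalling expressed D2; compounds were pin-added after a 10 s baseline, read kinetically 180 s, then an EC20 dopamine challenge followed with a further 180 s calcium read.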
D3 arrestin ag: D3 receptor agonism confirmed, beta-arrestin readout; actives 4% (n = 2,300); shares compounds with D2 ag-2; AID 720506; DiscoveRx D3 beta-arrestin cells, luminescence, 90 min; Potency, µM (top dose mostly 76.9 µM), usual class: activators; further: nearly all actives have a fitted effect of over 70% in size
Target sequence (P35462 whole entry, looked up): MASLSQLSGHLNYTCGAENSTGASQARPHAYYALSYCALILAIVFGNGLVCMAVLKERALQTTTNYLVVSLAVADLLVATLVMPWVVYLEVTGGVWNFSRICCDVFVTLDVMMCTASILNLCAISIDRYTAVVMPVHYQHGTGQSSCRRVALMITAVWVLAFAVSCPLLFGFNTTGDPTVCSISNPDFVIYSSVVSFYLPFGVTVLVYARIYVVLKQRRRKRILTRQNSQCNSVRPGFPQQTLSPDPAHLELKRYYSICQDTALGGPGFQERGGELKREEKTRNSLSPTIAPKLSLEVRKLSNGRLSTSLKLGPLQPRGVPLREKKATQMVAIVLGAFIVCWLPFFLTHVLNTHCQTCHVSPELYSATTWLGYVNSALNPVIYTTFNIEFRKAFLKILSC
D2 ag-3: D2 receptor agonism, beta-arrestin counterscreen | shares compounds with D2 ag-2 | DiscoveRx PathHunter D2 beta-arrestin, luminescence, 90 min; response scale: percent relative to full dopamine signal | Potency, µM (top dose mostly 76.9 µM), actives largely listed as activators | actives 5.9% (n = 2,300); further: nearly all actives have a fitted effect of over 70% in size
Numbers stand for hits; . = inactive; ? = inconclusive; / = no result given. Most compounds without a hit are left out; they make up all but 2.5% or so of the library. Unless noted, the call rests on the fitted dose curve; in most records, active means well fitted curve in the direction sought with a large enough effect; inconclusive means small, poorly fitted or top-dose-only effect, or another doubt; inactive means no such curve, though single readings can be large; an effect the other way counts as inactive or inconclusive.

SMILES	D2 ag-1	D2 antagonist	D2 ag-2	Apoferritin bind	D2 PAM-1	D2 PAM-2	D3 arrestin ag	D2 ag-3
COc1cc(CC(=O)OCC(=O)NC(C)c2ccccc2)cc(OC)c1OC (stereo unspecified)	.	/	/	/	.	/	/	/
CCc1ccccc1NC(=O)C1(C)Cc2ccccc2C(=O)O1 (stereo unspecified)	/	/	.	.	/	.	/	/
Nc1nc(CN2CCCCCC2)nc(Nc2ccccc2)n1	.	.	.	.	.	.	/	/
O=C(NCC(c1ccco1)N1CCN(c2ccccc2F)CC1)c1ccco1 (stereo unspecified)	?	54	32	/	.	.	?	?
COC(=O)c1[nH]c2cc(C)ccc2c1NC(=O)CN1CCN(C(=O)c2ccco2)CC1	.	/	/	.	.	/	.	.
COc1ccc(-c2cc(C(=O)Nc3ccc(Cl)cc3Cl)c3ccccc3n2)cc1OC	.	.	.	.	.	.	/	/
CCOC(=O)Cc1csc(NC(=O)CN2CCN(c3ccccc3)CC2)n1	.	.	.	.	.	.	.	.
CCOCCCNC(=O)C(NC(=O)c1ccc2c(c1)OCO2)c1ccc(Cl)cc1 (stereo unspecified)	.	.	.	.	.	.	/	/
COc1ccc(-c2nc(CN3CCN(C(=O)c4ccco4)CC3)c(C)o2)c(OC)c1C	46	92	102	.	?	.	?	?
Cn1nnnc1Sc1ncnc2scc(-c3ccc(F)cc3)c12	.	/	/	.	.	/	.	.
O=[N+]([O-])c1cccc(OCCCN2CCC(Cc3ccccc3)CC2)c1	.	/	/	/	.	/	/	/
CC(C)(C)CC(C)(C)NC1=CC(=O)OC12CCCCC2	.	.	.	.	.	.	/	/
Cc1oc(-c2cccs2)nc1CN1CCN(C(C)C)C(CCO)C1 (stereo unspecified)	.	.	.	.	.	.	/	/
COc1ccc(S(=O)(=O)Nc2ccc(Oc3ncccn3)c(Cl)c2)cc1	.	.	.	?	.	.	/	/
CC(=O)SC1CC(=O)N(c2c(C)cccc2C)C1=O (stereo unspecified)	.	.	55	.	.	.	.	.
COCCNC(=O)c1cc2c(=O)n(C)c3ccccc3c2n1C	.	.	.	.	.	.	/	/
Cc1ccccc1C(=O)NNC(=O)c1cc(S(=O)(=O)N2CCOCC2)ccc1C	.	.	.	/	.	.	.	.
O=S(=O)(c1ccc(Br)s1)N1CCN(CCOc2ccccc2)CC1	.	53	43	/	.	.	?	.
COC(=O)c1[nH]c2ccccc2c1NC(=O)C(C)N1CCN(C(=O)c2ccco2)CC1 (stereo unspecified)	?	.	47	.	.	.	?	.
CCOC(=O)C1CCN(CC(=O)Nc2c(C(=O)OC)[nH]c3cccc(Cl)c23)CC1	.	.	.	.	.	.	.	.
COc1cc(F)cc(C2=CC(=O)C[C@H](c3ccc(F)cc3)C2)c1	.	.	.	/	.	.	/	/
CCn1cc2nc(SCC(=O)Nc3ccc(C)cc3C)n(Cc3ccc(C)cc3)c(=O)c2n1	/	/	/	.	/	/	/	/
CN(CCNC(=O)c1ccc(CS(=O)(=O)c2c(Cl)cccc2Cl)o1)CCc1ccccc1	.	.	31	.	.	.	.	.
CC(C)CN(C(=O)CSc1nc(N)cc(N)n1)C1CCS(=O)(=O)C1 (stereo unspecified)	.	/	/	/	.	/	/	/
O=C(COC(=O)c1cccc(O)c1)Nc1ccc(OC(F)F)cc1	.	.	.	.	.	.	/	/
SMILES	D2 ag-1	D2 antagonist	D2 ag-2	Apoferritin bind	D2 PAM-1	D2 PAM-2	D3 arrestin ag	D2 ag-3
CCOc1cccc(-c2c(C(=O)N/N=C/c3sccc3C)nnn2-c2nonc2N)c1	.	.	.	.	.	.	/	/
COc1ccc(N2CC(C(=O)Nc3nc4ccc(OC)cc4s3)CC2=O)cc1 (stereo unspecified)	.	.	.	.	.	.	/	/
Cc1cc(C)c2c(CC(=O)N(Cc3ccc(Cl)cc3)Cc3ccco3)coc2c1	/	/	.	.	/	.	/	/
Nc1nc(CN2CCN(c3ccccc3)CC2)nc(Nc2ccc(Cl)cc2)n1	43.2	76.5	64.2	.	?	.	?	17.8µM
CCn1c(=O)cc(SCC(=O)N2CCN(C(=O)c3ccco3)CC2)c2ccccc21	.	.	.	.	.	.	/	/
O=C(c1ccco1)N1CCN(Cc2cccnc2)CC1	?	31	70	.	.	.	?	?
COc1cc(COc2ccc3c(C)c(Cc4ccccc4)c(=O)oc3c2C)cc(OC)c1OC	.	.	.	.	.	.	/	/
CCOc1ccc(/C=N/NC(=O)c2nnn(-c3nonc3N)c2-c2cccs2)cc1	.	.	.	.	.	.	.	.
COc1cccc(C(=O)N2CCN(CCCc3ccccc3)CC2)c1OC	.	.	.	.	.	.	/	/
O=C1CC(N2CCN(c3cccc(C(F)(F)F)c3)CC2)C(=O)N1c1ccccc1 (stereo unspecified)	.	/	/	.	.	.	/	/
CC1(C)C2CCC(C2)C1(C)NC(=O)CNCc1cccs1 (stereo unspecified)	.	.	.	?	.	.	.	.
CCOc1cccc(C(=O)N(Cc2ccc(N(C)C)cc2)CC2CCCO2)c1 (stereo unspecified)	/	/	.	.	/	.	/	/
COc1ccc(-n2c(C)cc(C)c(C(C)=O)c2=S)cc1	.	.	54	.	.	.	.	.
COc1cc(/C=N/NC(=O)C(=O)NCc2cccnc2)ccc1O	.	.	.	.	.	.	/	/
COc1ccc(C=NCC2OCCc3ccccc32)cc1OC (stereo unspecified)	.	.	47	.	.	.	.	.
Cc1ccc(Nc2nc(N)nc(CN3CCN(c4ccccc4F)CC3)n2)cc1	?	78.2	75.1	.	.	.	.	?
COc1ccc(-n2c(C)c(C(C)=O)c3cc(OC(C)=O)ccc32)cc1	.	.	.	.	.	.	/	/
COc1ccc(Cl)cc1S(=O)(=O)N1CCN(Cc2ccc3c(c2)OCO3)CC1	.	.	.	.	.	.	/	/
CC(Oc1ccc(Cl)cc1Cl)C(=O)Nc1ncccn1 (stereo unspecified)	.	.	.	.	.	.	/	/
Oc1ccc(C2CNCc3sccc32)cc1O (stereo unspecified)	63	96	84	/	71	.	3.5µM	2.8µM
c1ccc(OCCN2CCOCC2)cc1	.	.	38	.	.	.	.	.

Source: PubChem
